Records with an inconclusive call do not appear. Activity calls are given as the source filed them. The calls were made as follows: active = hit-call score of the fitted dose curve at least 0.9, where 1 is the maximum; inconclusive = response in the unintended direction; inactive = score below 0.9.

This assay deals with frog Peroxisome Proliferator-activated Receptor-alpha (PPARa), gene 398843. The experiment in a line: ATG_frPPARa_EcoTox2: Attagene TRANS-FACTORIAL EcoTox-2 HepG2 Assay for frog Peroxisome Proliferator-activated Receptor-alpha (PPARa). The protocol:
ATG_EcoTox2 is a cell-based, multiplexed assay created by modifying the existing Attagene TRANS-FACTORIAL system to include a panel of nuclear receptors from some or all the following species: human (Homo sapiens), african clawed frog (Xenopus laevis), rainbow trout (Oncorhynchus mykiss), japanese medaka (Oryzias latipes), and zebrafish (Danio rerio). The ECOTOX2-FACTORIAL format uses HepG2, a human liver cell line, with measurements taken at 24 hours after chemical dosing in a 24-well plate. ATG_frPPARa_EcoTox2 is one of 29 assay components calculated in the ATG_EcoTox2 assay. It is designed to make measurements of mRNA induction, a form of inducible reporter, as detected with fluorescence intensity signals by Reverse transcription polymerase chain reaction (RT-PCR) and Capillary electrophoresis technology.The assay endpoint ATG_frPPARa_EcoTox2 was analyzed in the positive analysis fitting direction relative to DMSO as the negative control and baseline of activity. Using a type of inducible reporter, measures of mRNA for gain-of-signal activity can be used to understand the reporter gene at the transcription factor-level as they relate to the gene PPARa. Furthermore, this assay endpoint can be referred to as a primary readout, because this assay has produced multiple assay endpoints where this one serves a reporter gene function. To generalize the intended target to other relatable targets, this assay endpoint is annotated to the nuclear receptor intended target family, where the subfamily is non-steroidal.
Human liver HepG2 cells are transiently transfected with multiple reporter transcription units (MRTUs) in 6-well plates using FuGene 6 reagent (Roche; 3 ml FuGene/1 mg DNA). The MRTU constructs are regulated by a cis-regulating element (promoter). Each RTU expresses a GAL4-UAS that regulates the transcription of a nearby target reporter gene sequence. A major difference between the CIS and TRANS system is that in CIS activities of endogenous TFs are measured, whereas the TRANS assay evaluates changes in activities of exogenous, chimeric NR-Gal4 proteins. […] At the end of 24 hour incubation, total RNA was isolated using TriZol reagent (Invitrogen). The isolated RNA is then reverse-transcribed using oligo(dT) primer and Mo-MLV reverse transcriptase (Invitrogen) with DNAse I (Ambion) treatment for 30 min. The one-tenth of the produced cDNA was amplified by PCR using Taq DNA polymerase (Invitrogen) and two reporter sequence-specific primers. […] The fragments were purified using Qiaquick PCR columns (Qiagen), analyzed on an ABI 3130xL genetic analyzer (Applied Biosystems) with peak positions identified by using a set of X-rhodamine (ROX)-labeled MapMarker1000 molecular weight standards (BioVentures). […]
On to `O=C(O)C(F)(F)C(F)(F)C(F)(F)C(F)(F)C(F)(F)C(F)(F)C(F)(F)F`, for which the AC50 was 75 µM (active).
Regarding `O=P(Oc1ccccc1)(Oc1ccccc1)Oc1ccccc1`, the result was inactive.
Turning to `O=S(=O)(O)C(F)(F)C(F)(F)C(F)(F)C(F)(F)C(F)(F)C(F)(F)F`, the result was inactive.
Still for that read-out and setting: for `[Cl][Sn]([c]1ccccc1)([c]1ccccc1)[c]1ccccc1` the value was “inactive”.

These data come from PubChem BioAssay AID2284344 (EPA ToxCast).
